Test results reported in ChEMBL document CHEMBL3988442, “University of Dundee, Small-Polar-MMV Screening Library” (2021).
Screen size: about 48,000 compounds; about 13,000 (27%) showed an effect of 50% or more. The list shows a part of the results.

Test system: Wolbachia pipientis
Experiment: Anti-Wolbachia Cell-Based Screen
Assay type: functional
Set-up: scale not given: in the data most compounds retested in dose-response had high values
Conditions: 5 µM

| Compound | Percent Effect |
| --- | --- |
| Cc1ccccc1OCCCC(=O)N(C)CCC#N | 8.227% |
| COCC(C)NC(=O)CCSc1ccc(F)cc1 (stereo not given) | 4.419% |
| CN(C(=O)CCNC(=O)C1COc2ccccc21)c1ccccc1 (stereo not given) | 1.32% |
| CCCNC(=O)NC(=O)CN(CC(C)O)c1ccccc1 (stereo not given) | 5.048% |
| Cc1ccc(CNCc2cc(Br)c3c(c2)OCO3)cc1 | -32.56% |
| Cc1ccc(NC2(C(=O)NCCCc3c(C)n[nH]c3C)CCCC2)cc1 | 12.56% |
| CNC(=O)C1CCC2(CCN(c3ncc(C)cn3)CC2)CO1 (stereo not given) | -6.735% |
| CC1=C(C(=O)N(C)Cc2noc3c2CCCC3)C(C)NC(=O)N1 (stereo not given) | 99.57% |
| Cn1cccc1C(=O)N[C@@H]1CN(Cc2ccsc2)[C@@H]2COC[C@@H]21.O=C(O)C(F)(F)F | -6.344% |
| Cc1ccc(CN2CCCn3c(nc(CN4CCCC4)cc3=O)C2)s1.O=C(O)C(F)(F)F.O=C(O)C(F)(F)F | -4.249% |
| CCNC(=O)CN1CCCN(C(=O)C2CCCc3[nH]ncc32)CC1 (stereo not given) | 2.738% |
| CCNc1ncc(C(=O)NC2CCSC2)cn1 (stereo not given) | 5.956% |
| CN1C(=O)CO[C@H]2CN(C(=O)Nc3ccc(F)cc3)C[C@H]21 | -3.92% |
| COCC1CN(C(=O)c2ccoc2)Cc2cnn(CC3CCOCC3)c21.O=C(O)C(F)(F)F (stereo not given) | 114.4% |
| Cc1nn(C)c(C)c1NC(=O)CCn1ncc2c(C)cccc21 | -5.64% |
| Cc1cc(CNC(=O)c2ccc(C(C)N3CCCCC3)o2)[nH]n1 (stereo not given) | -3.545% |
| Cc1ccsc1[C@@H]1CCN(C(=O)c2cc3ccccc3[nH]2)C[C@H]1O | -6.106% |
| Cn1ncc2cnn(CC(O)COCc3ccccc3Cl)c2c1=O (stereo not given) | -6.755% |
| CC(Cc1cccc(F)c1)C(=O)NS(=O)(=O)c1ccc2c(c1)OCCO2 (stereo not given) | -30.67% |
| COCCN(C)C(=O)c1nc2c(s1)CCCN2c1ccc(C)nn1 | 96.15% |
| Cc1nnc(NC(=O)NCc2ccc(C)n2C)s1 | 1.794% |
| CCC1COCCN1C(=O)CNC(=O)c1ccc2c(c1)CCC2 (stereo not given) | -1.675% |
| CC1=N[C@@]2(CC[C@@H]3CN(S(=O)(=O)C4CC4)C[C@@H]32)C(=O)N1CC(C)C | 6.738% |
| O=C(CCc1ccncc1)Nc1ccc(OCC2CC2)cc1 | 33.82% |
| CC(C)c1nc(CSc2nnc(Cn3cncn3)o2)cs1 | -8.133% |

| Compound | Percent Effect |
| --- | --- |
| O=C(NCCOc1ncc(Cl)cc1Cl)c1ccncc1 | -15.07% |
| COC(=O)CCc1c(C)nn(-c2nc(C)cc(=O)[nH]2)c1C | 2.472% |
| Cc1cc(C2CCCN2CCCS(=O)(=O)c2ccccc2)no1 (stereo not given) | -10.32% |
| O=C(O)C(F)(F)F.c1cnc(N2CC[C@@H](OCC3CC3)[C@@H]2Cc2cccnc2)nc1 | 125.6% |
| Cc1cccc(CN2CC[C@H]3OCC[C@@]3(C(=O)N3CCOCC3)C2)n1 | 83.3% |
| O=C(NC1(C(=O)NC2CCCC2)CCCC1)c1ccc2[nH]ncc2c1 | 2.222% |
| COCC1CN(C(=O)c2ccc(C)o2)Cc2nccn2C1 (stereo not given) | -22.35% |
| O=C(c1c[nH]c(=O)[nH]c1=O)N1CCCC(c2cnccn2)C1 (stereo not given) | 111.3% |
| CN(C)CCn1c2c(ccc1=O)CC(NCc1cnn(C)c1)CC2.O=C(O)C(F)(F)F.O=C(O)C(F)(F)F (stereo not given) | 92.68% |
| CN(C)C(=O)c1ccc(-c2cscn2)cc1 | -9.809% |
| Cc1cnn(C2CN(CC(O)COCc3ccc4c(c3)OCO4)C2)c1 (stereo not given) | -34.94% |
| Cc1cccc(COc2ccc(C(C)N)cc2)c1.Cl (stereo not given) | 108.7% |
| CCN(c1ccc(C(=O)N2CCCCC2)cc1)S(=O)(=O)CC | 114.5% |
| CC[C@@H]1N(Cc2ccoc2)CCC[C@]12CCC(=O)N2CCOC.O=C(O)C(F)(F)F | 119.5% |
| COc1ccc(-n2ccc(C(=O)NCCN3CCCC(C)C3)n2)cc1 (stereo not given) | 109.8% |
| O=C(NCc1ccccc1)N1C[C@H]2C[C@H](C(=O)N3CCCC3)[C@@H](C1)O2 | 8.283% |
| CCCc1nnc(NC(=O)N2CCCC2c2ccncc2)s1 (stereo not given) | 3.484% |
| Cn1ccnc1CN1CCC2(CC1)CC(N1CCCC1)c1ccccc12 (stereo not given) | 116.8% |
| CS(=O)(=O)c1nnc(NC(=O)CCc2cccc(Cl)c2)[nH]1 | -4.467% |
| O=C(NC1CCCN(c2ccccc2F)C1)c1ccon1 (stereo not given) | 18.57% |
| O=C(c1cc[nH]n1)N1CCC(Nc2cccnn2)CC1 | 4.355% |
| CCOC(=O)c1sc2ccsc2c1CNC(=O)C(C)(C)C#N | 61.27% |
| COc1ncccc1C(=O)Nc1nc2c(s1)CN(S(=O)(=O)C1CC1)CC2 | -5.987% |
| CC(Cc1ccc2c(c1)OCO2)c1cn(CCN2CCCC2)nn1 (stereo not given) | 21.75% |
| Cc1cc(C(=O)N(C)Cc2ccccc2OCC(C)C)cc(=O)[nH]1 | 5.839% |
